AMA1-RON2 inh: disrupts binding of P. falciparum AMA1 to RON2; AID 720542; 0.2% of 360,000 active; AlphaScreen AMA1-biotinylated RON2 peptide binding; Potency, µM (highest dose often 58.2 µM), without a hit: at the highest dose activity change, negative = inhibition, hits mostly inhibitors;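 also: 0% = vehicle wells and -100% = peptide control; nearly all actives have a fitted effect of over 45% in size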
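AMA1 (3D7) with his tag at 25 nM final met compounds first, then biotinylated RON2 peptide at 25 nM; detection used donor plus acceptor beads, 10 µg/mL apiece, read by AlphaScreen after 30 min at room temperature.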
HCV inhibitor: inhibitors of hepatitis C virus infection. Huh7.5.1 HCVcc-Cre infection, luciferase reporter, 44 h. Potency, µM (highest dose often 41.8 µM), for the others: at the highest dose activity change, negative = inhibition, actives largely listed as inhibitors. 3.4% of 340,000 active. AID 651820
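Cells seeded at 1,000/well and cultured 4 h, then compounds added followed by HCVcc-Cre virus (~0.5 moi). After 44 h further culture, luciferase substrate was added, plates held 15 min at room temperature, and luminescence read for 15 sec.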
AmpC no deterg: inhibitors of E. coli AmpC beta-lactamase without detergent. AmpC nitrocefin hydrolysis, absorbance 480 nm, 0.0001% Triton. Potency, µM (top dose mostly 57.1 µM), for the others: at the top dose activity change, negative = inhibition, actives largely listed as inhibitors. 0.52% of 330,000 active. AID 485341;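 also: plate controls were no compound for no effect and no enzyme for full effect; nearly all actives have a fitted effect of over 20% in size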
Target sequence (P00811 whole entry, looked up): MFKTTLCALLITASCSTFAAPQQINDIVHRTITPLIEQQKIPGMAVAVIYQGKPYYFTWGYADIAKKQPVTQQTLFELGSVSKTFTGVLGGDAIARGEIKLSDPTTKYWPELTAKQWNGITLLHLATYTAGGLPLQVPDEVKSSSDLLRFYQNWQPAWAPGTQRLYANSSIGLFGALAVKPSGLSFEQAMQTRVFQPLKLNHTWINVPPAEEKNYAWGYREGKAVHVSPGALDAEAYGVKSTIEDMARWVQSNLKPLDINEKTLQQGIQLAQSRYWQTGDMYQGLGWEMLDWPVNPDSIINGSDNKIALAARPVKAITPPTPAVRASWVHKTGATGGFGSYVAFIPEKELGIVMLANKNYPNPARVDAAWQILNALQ
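AmpC (5.3 nM in the dispensed reagent) in 20 mM phosphate pH 7.0 with 0.01% (detergent screen) or 0.0001% Triton X-100 was preincubated with compounds for 15 min at room temperature. Nitrocefin was then added from an 800 uM solution, and hydrolysis was followed at 480 nm.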
Pf growth 96h: P. falciparum growth inhibition at 96 hour, primary screen for plastid delayed-death inhibitors | P. falciparum luciferase reporter growth, 96 h | Potency, µM (highest dose often 28.7 µM), for inactives: at the highest dose activity change, negative = inhibition, usual class: inhibitors | 6.9% of 320,000 active | AID 504834
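Luminescence readout: decreased luciferase signal marks inhibited growth of reporter-expressing P. falciparum in infected red cells (2% hematocrit, 0.05% parasitemia final), exposed to compound two generations (96 h, 37 C, 5% CO2).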
AmpC detergent: AmpC beta-lactamase inhibition with detergent present | AID 485294 | AmpC hydrolysis of nitrocefin, absorbance 480 nm, 0.01% Triton | 0.041% of 370,000 active | Potency, µM (series often up to 114 µM), without a hit: at the top dose activity change, negative = inhibition, actives largely listed as inhibitors;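 also: 0% = no-compound wells and -100% = no-enzyme wells; nearly all actives have a fitted effect of over 25% in size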
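20 mM phosphate pH 7.0 + 0.01% (detergent screen) or 0.0001% Triton X-100; 5.3 nM AmpC reagent; cpd preinc 15 min RT; nitrocefin (800 uM stock) to start; A480 q20 s × 4 min; Activity was normalised to no-enzyme and no-compound control wells.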
Pf growth 48h: inhibits P. falciparum growth in the first generation, 48 h | P. falciparum luciferase growth in erythrocytes, 48 h | Potency, µM (titrated, usually from 28.7 µM), without a hit: at the top dose activity change, negative = inhibition, actives largely listed as inhibitors | 5.9% of 310,000 active | AID 504832
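Cell-based growth assay: transgenic P. falciparum expressing firefly luciferase, cultured in red cells within RPMI 1640 containing 0.5% w/v Albumax, 24 mM bicarbonate and gentamycin. A drop in luciferase activity indicates inhibition.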
* hit, by the source's call; ? = inconclusive; nt = not tested or not shown; [ ] = remark or other dose. The list is not random: actives were taken first. Their share in the collection is about 11%. Calls follow the shape of the dose curve; as a rule, active = well fitted curve in the direction sought with a large enough effect; inconclusive = small, poorly fitted or top-dose-only effect, or another doubt; inactive = no such curve, though single readings can be large; an effect the other way counts as inactive or inconclusive. Unless noted, % is scaled to controls: 0 for no effect and ±100 for the full control effect; potency is read from the fitted curve at half-maximal effect.

SMILES	AMA1-RON2 inh	HCV inhibitor	AmpC no deterg	Pf growth 96h	AmpC detergent	Pf growth 48h
CCOC(=O)c1cccc(NC(=O)N2CC(CC)Oc3ccccc32)c1 (centres undefined)	nt	nt	nt	nt	-3.8%	nt
CCOC(=O)N1CCN(C(=O)c2ccc3c(c2)N=C(C)c2cc(Cl)ccc2S3)CC1	-8.1%	?	169.7%	?	-1.4%	9.28µM*
O=C(Cc1nc2ccccc2[nH]1)c1ccc(Cl)cc1	63.1%	?	-8.7%	?	-5.3%	2.33µM*
O=C(NCCc1nc2ccccc2n1CCOc1ccc(Cl)cc1)C1CCCCC1	nt	nt	nt	nt	15.3%	nt
Cc1ccc2nc(Cl)c3cc(C(=O)NCCCN(C)Cc4ccccc4)sc3c2c1	nt	nt	nt	nt	-3.1%	nt
CCCC1=Nc2cc(C(=O)NC3CCC(C)CC3)ccc2Sc2ccccc21 (centres undefined)	nt	nt	nt	nt	-4.5%	nt
COc1ccccc1Nc1nc(N)nc(CN2CCN(Cc3ccc4c(c3)OCO4)CC2)n1	0.0%	-11.4%	67.3%	-0.4%	0.6%	?
CC(=O)N(Cc1ccc(F)cc1)C1=C(NCc2ccccc2)C(=O)c2ccccc2C1=O	?	5.01µM*	49.4%	?	-1.2%	nt
CCc1ccc(C(=O)Nc2cccc(-c3nc4cc(C(C)C)ccc4o3)c2)cc1	nt	nt	nt	nt	2.6%	nt
CC(C)NC(=S)N1CCN(C/C=C/c2ccccc2)CC1	-27.8%	-10.2%	75.6%	?	-4.1%	-5.6%
O=C(CNC(=O)c1ccc2c(c1)S(=O)(=O)N=C1CCCCCN12)Nc1ccc(F)c(F)c1	-7.1%	-3.4%	-26.6%	?	-10.8%	10.4µM*
CCOc1ccc2nc(NC(=O)c3ccc(OCC4CCCO4)cc3)sc2c1 (centres undefined)	-0.3%	3.98µM*	97.3%	?	-0.2%	8.28µM*
COc1ccccc1Sc1nc(-c2ccccn2)ncc1OC	-17.5%	?	65.8%	?	1.0%	?
CCOC(=O)c1cc(-c2ccccc2)sc1NC(=O)CCN1C(=O)c2ccccc2C1=O	-3.5%[11.6 µM]	-17.3%	-13.5%	?	?	12.7%
Cc1ccc(-n2ncc3c(=O)n(CC(=O)N(C(C)C)C(C)C)cnc32)cc1	-9.9%	-3.0%	-35.0%	13.1µM*	-17.0%	1.0%
O=C(c1ccco1)N1CCN=C1SCc1cccc(F)c1	13.9%	17.4%	-20.2%	?	4.1%	nt
COc1ccc(N2C(N)=C(C#N)C(c3cc(CN4CCOCC4)cs3)C3=C2CCCC3=O)cc1 (centres undefined)	nt	nt	nt	nt	8.5%	nt
C[C@@]12C(=O)Nc3ccc(Cl)cc3C(=O)N1[C@H]1c3ccccc3OC[C@@H]1[C@@H]2c1ccccc1	-24.6%	?	-29.5%	10.4µM*	-7.7%	13.1µM*
CCc1ccc(-c2nc(CN3CCC(C(=O)N4CCN(c5ccccc5)CC4)CC3)c(C)o2)cc1	1.5%	?	168.2%	1.85µM*	-1.3%	12.4%
Cc1cc(C)c(NC(=O)Cn2c(=O)n(-c3ccc(F)cc3)c(=O)c3c(C)c(C(=O)N(C)C)sc32)c(C)c1	nt	nt	nt	nt	-5.6%	nt
CC(C)(CC(=O)N1CCN(c2ccc(Cl)cc2)CC1)CC1=NS(=O)(=O)c2ccccc2N1	-10.7%	?	20.6%	102.4%	1.8%	9.28µM*
CN(C(=O)CSc1nc2ncccc2o1)c1ccc(F)cc1	nt	nt	nt	nt	12.6%	nt
CC1CCN(S(=O)(=O)c2ccc3c(c2)oc(=O)n3CC(=O)NCc2ccc(F)cc2)CC1	nt	nt	nt	nt	0.7%	nt
COc1ccccc1N1CCN(C2CCCN(Cc3ccc(Cl)cc3)C2)CC1 (centres undefined)	-5.5%	?	57.3%	13.1µM*	-1.1%	-15.7%
CC(C)(C)NCC(O)COc1ccccc1C1CCCC1 (centres undefined)	9.7%	?	3.9%	5.22µM*	-7.5%	2.62µM*
SMILES	AMA1-RON2 inh	HCV inhibitor	AmpC no deterg	Pf growth 96h	AmpC detergent	Pf growth 48h
CCCCc1ccc(CC(=O)O)cc1	18.1%	8.6%	-12.9%	17.0%	-11.4%	23.4%
O=C1c2ccccc2NC(c2ccccc2Br)N1CCCN1CCOCC1 (centres undefined)	-0.9%	?	30.4%	10.4µM*	1.2%	?
Cc1ccc(-n2c3c(cc(-c4nc(-c5ccc(Cl)cc5)cs4)c2=O)C(=O)CC(C)(C)C3)cc1C	nt	nt	nt	nt	19.6%	nt
CCCCN=C[C@]12CCC(O)CC1(O)CCC1[C@@H]2CC[C@]2(C)[C@H](C3C=CC(=O)O3)CCC12O (some centres undefined)	31.0%	4.47µM*	-3.5%	-3.3%	-4.7%	nt
CC1CCCC(NC(=O)c2cccs2)C1C (centres undefined)	19.0%	4.6%	-8.5%	?	2.8%	?
Cc1ccc2nc(NC(=O)c3cccc(-c4cc5ccccc5oc4=O)c3)sc2c1	4.9%	8.91µM*	-27.7%	219.3%	0.4%	139.3%
COc1cccc(OCCNC(=O)c2cc([N+](=O)[O-])cc([N+](=O)[O-])c2)c1	7.5%	-2.7%	-41.0%	9.3%	-6.1%	?
O=C(CSc1nc(-c2ccccc2)nc2c1CCCC2)c1ccc(F)cc1	nt	nt	nt	nt	8.2%	nt
CCCc1sc(N/N=C/c2ccccn2)nc1-c1ccc(F)cc1	-11.8%	?	16.5%	31.0%	1.5%	2.62µM*
COc1ccc(CC(=O)NC2CC(=O)N(c3cccc(F)c3)C2)cc1 (centres undefined)	nt	nt	nt	nt	-0.3%	nt
